This excerpt belongs to a sample that is enriched for hits.
CD40 NFkB inh – CD40 pathway inhibition in BL2 cells. BL2 NF-kB luciferase reporter, CD40L-induced, 4 h. inhibition, % at 10 µM. hit rate 0.94% among 83,000. AID 1053188;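 active = mean inhibition of at least 50% with a set share of replicates also reaching that level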;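 also: 0% = neutral control wells and 100% = IKK inhibitor VII at 50 µM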
* = called active by the depositor; ! = not confirmed by another sample; [ ] = another dose, or the depositor's remark.

SMILES	CD40 NFkB inh
COc1ccc(-c2ccc3c(c2)[C@@H]2[C@@H](CCN2C(=O)C2CCC2)[C@H](CO)N3C)cc1	58*
O=C(NC(CO)C(=O)OCc1ccccc1)OCc1ccccc1 (stereo not drawn)	3
CCCNC(=O)N1[C@H](C#N)[C@@H](c2ccc(-c3ccccc3F)cc2)[C@@H]1CO	2[25 µM]
N#C[C@@H]1[C@@H](c2ccccc2-c2ccccc2)[C@@H](CO)N1C(=O)NC1CCCC1	53*[25 µM]
C[C@H](CO)N1C[C@H](C)[C@H](CN(C)Cc2ccc(-c3ccccc3)cc2)OCc2cn(nn2)CCCC1=O	-1
COC(=O)c1ccccc1NC(=O)COC(=O)/C=C/c1cccs1	10
O=C(c1ccc(-c2ccc([N+](=O)[O-])cc2)o1)N1CCCCCCC1	-3
Nc1ncnc2c1ncn2CCNCCc1ccccc1	0
CS(=O)(=O)N1CCCCN2[C@H](C1)[C@H](c1ccc(C#Cc3ccccn3)cc1)[C@@H]2CO	-31
COc1cccc(NC(=O)N(C)C[C@@H]2OCc3ccccc3-c3c(n(C)c4ccccc34)C(=O)N([C@@H](C)CO)C[C@@H]2C)c1	1
NC1=CC(=O)C(=O)c2ccccc21	-12
O=S(=O)(c1ccc(F)cc1)N1CCCCN2[C@H](C1)[C@@H](c1ccc(-c3cncnc3)cc1)[C@@H]2CO	8[25 µM]
COc1ccc(S(=O)(=O)N(C)C[C@H]2Oc3ccc(NC(=O)Nc4ccc(C(F)(F)F)cc4)cc3C(=O)N([C@H](C)CO)C[C@H]2C)cc1	66*[25 µM]
CC(C)NC(=O)Nc1ccc2c(c1)C(=O)N(C)C[C@@H](C)[C@@H](CN(C)C(=O)NC(C)C)O2	6
CC(=O)NCCc1ccc(C(=O)COC(=O)c2cccs2)cc1	77*
CCOc1ccccc1C=NN1CCCCCC1	7
Cc1nc(-c2ccc(F)cc2)c(CC(=O)N(C)CC(=O)Nc2ccccc2Br)s1	40
O=C(c1ccccc1F)N1C[C@@H]2[C@H](c3ccccc31)[C@@H](CO)N2C(=O)c1cccnc1	11[25 µM]
C[C@H](CO)N1C[C@H](C)[C@@H](CN(C)Cc2ccc(C(=O)O)cc2)OCc2ccccc2-c2c(n(C)c3ccccc23)C1=O	-12
COCC#Cc1ccc([C@@H]2[C@@H](CO)N3CCCCN(Cc4cccnc4)C[C@@H]23)cc1	-11[25 µM]
C[C@@H]1CN([C@H](C)CO)C(=O)c2c(c3ccccc3n2C)-c2ccccc2CO[C@H]1CN(C)Cc1ccc(Cl)c(Cl)c1	23[25 µM]
C[C@@H]1CN([C@H](C)CO)C(=O)Cc2cc(NC(=O)Nc3ccc(C(F)(F)F)cc3)ccc2O[C@@H]1CN(C)CC1CCCCC1	32
COc1ccc(-c2cc(C(=O)N3CCCC3)c3ccccc3n2)cc1	-57
Cc1cccc(-c2nc3cc(NC(=O)C4CCCO4)ccc3o2)c1 (stereo not drawn)	54*
COc1cccc(CN2[C@H](CO)[C@H](c3ccccc3)C23CN(C(=O)C2CCCCC2)C3)c1	11[25 µM]
SMILES	CD40 NFkB inh
O=C1c2ccccc2-c2c1c1ccccc1c(=O)n2CCO	-182
CC[n+]1c(C)sc2cc(C)ccc21	56*
Fc1ccccc1CNCCC(Cc1ccccc1)c1ccc2c(c1)OCO2 (stereo not drawn)	33*
O=C(C[C@H]1C[C@@H]2c3cc(NC(=O)Nc4ccccc4F)ccc3O[C@@H]2[C@H](CO)O1)NC1CCCC1	2
C[C@H]1CN(C)C(=O)Cc2cc(N)ccc2O[C@H]1CN(C)C(=O)OC(C)(C)C	17
CN(Cc1ccccc1)C(=O)C(Cc1ccc2ccccc2c1)NC(=O)C1CCCN1C(=O)Nc1ccccc1[N+](=O)[O-] (stereo not drawn)	15[25 µM]
CCNC1=C(Cl)C(=O)c2ccccc2C1=O	-25
O=C(NC1CCCCNC1=O)c1ccccc1 (stereo not drawn)	-11
O=C([C@@H]1N[C@@H]2c3ccc(C4=CCCCC4)c(=O)n3C[C@@H]2[C@H]1CO)N1CCC(Cc2ccccc2)CC1	29[25 µM]
COc1ccc(-c2cnc3c(c2)C(=O)N([C@H](C)CO)C[C@@H](C)[C@@H](CN(C)C(=O)Nc2c(C)noc2C)O3)cc1	65*[25 µM]
CCCC(=O)Nc1ccc2c(c1)OC[C@@H](C)NC[C@H](C)[C@H](OC)CN(C)C2=O	3[25 µM]
C[C@H](CO)N1C[C@H](C)[C@H](CN(C)Cc2ccc(-c3ccccc3)cc2)OCc2ccccc2-c2ccccc2C1=O	6
c1c2c(cc3sc(N4CCOCC4)nc13)OCCO2	87*
C[C@H](CO)N1C[C@H](C)[C@@H](CN(C)Cc2ccc(Cl)c(Cl)c2)Oc2ccc(NS(=O)(=O)c3ccc(Cl)cc3)cc2CC1=O	14
c1ccc(-c2nc(NCCCn3ccnc3)c3ccccc3n2)cc1	18
O=C(c1cccnc1)N1C[C@@H]2[C@H](c3ccccc31)[C@H](CO)N2C(=O)Nc1ccccc1	2
C[C@@H]1CN([C@@H](C)CO)C(=O)c2ccccc2-c2ccccc2CO[C@H]1CN(C)S(C)(=O)=O	0[25 µM]
COc1ccc(-c2ccc(NC(=O)c3ccco3)cc2)nn1	82*
COc1ccc(NC(=O)N2C[C@@H]3N[C@H](C2)C3c2ccc(-c3ccncc3)cc2)cc1 (stereo partly drawn)	-4[25 µM]
CCn1cc(S(=O)(=O)Nc2ccc3c(c2)OCCO3)cn1	76*
COc1cccc(C#Cc2ccc3c(c2)[C@@H]2[C@@H](CCN2S(=O)(=O)c2ccc(C)cc2)[C@H](CO)N3)c1	7[25 µM]
COCC(=O)N1[C@H](C#N)[C@@H](c2ccc(C#Cc3ccccc3F)cc2)[C@H]1CO	-23[25 µM]
C[C@H](CO)N1C[C@H](C)[C@@H](CN(C)C(=O)c2ccc(F)cc2)OCc2ccccc2-c2ccccc2C1=O	-9[25 µM]
COCC#Cc1ccc([C@H]2[C@@H](CO)N3C(=O)CN(C(=O)c4ccncc4)C[C@@H]23)cc1	-10[25 µM]
C[C@@H]1CN([C@H](C)CO)C(=O)c2c(c3ccccc3n2C)-c2ccccc2CO[C@@H]1CN(C)C(=O)C1CC1	-8
SMILES	CD40 NFkB inh
O=C(CN1CCN(Cc2ccccc2)C1=O)NCc1cccs1	0
N#CC1(NC(=O)Cn2ncc(Cl)c(Cl)c2=O)CCCCC1	119*
O=C(c1ccc(-c2ccc(Cl)cc2)o1)N1CCN(c2ccc([N+](=O)[O-])cc2Cl)CC1	49*
CC(=O)N(C)C[C@H]1Oc2c(NC(=O)NC(C)C)cccc2C(=O)N(C)C[C@H]1C	-2
NS(=O)(=O)c1ccc(Cl)c(S(N)(=O)=O)c1	10
C[C@H]1CN([C@@H](C)CO)C(=O)c2c(c3ccccc3n2C)-c2ccccc2CO[C@@H]1CN(C)Cc1ccc(F)cc1	21
CCOc1ccc(S(=O)(=O)N2CCCC(C(=O)NCc3ccccn3)C2)cc1Cl (stereo not drawn)	-1
C[C@@H]1CN(C)C(=O)c2cccc(N)c2O[C@@H]1CN(C)S(C)(=O)=O	-7
CCOC(=O)c1cc(-c2cccs2)[nH]n1	-11
COc1cccc(-c2ccc(C3[C@H]4CNC[C@@H]3N4Cc3ccc4c(c3)OCO4)cc2)c1 (stereo partly drawn)	-56[25 µM]
COc1ccc(-c2ccc3c(c2)[C@H]2[C@H](CCN2C(=O)C2CCOCC2)[C@@H](CO)N3C)cc1	-5[25 µM]
C[C@H](CO)N1C[C@H](C)[C@@H](CN(C)Cc2ccncc2)OCCCC[C@H](C)Oc2ccc(NC(=O)Cc3ccccc3)cc2C1=O	6[25 µM]
COc1ccc([C@H]2CC=CC[C@@H](C)Oc3ccccc3C(=O)N(C)[C@H](C(C)C)C(=O)N2)c(OC)c1 (mixture of isomers)	7[25 µM]
COc1ccc(C(=O)Nc2nnc(S(=O)(=O)Cc3ccccc3)s2)cc1	6
c1cc2nncn2nc1N1CCCC1	12
C[C@H]1CN([C@@H](C)CO)C(=O)c2c(c3ccccc3n2C)-c2ccccc2CO[C@@H]1CN(C)Cc1ccc(C(F)(F)F)cc1	15
O=C1CCCN1c1ccc(S(=O)(=O)Nc2ccc3c(c2)OCCO3)cc1	19

Source: PubChem (Broad Institute)
